Assay results as given in PubChem BioAssay (NCI).
Compounds without any hit were thinned out: in the full panel of roughly 79,000, 15% have a hit. Activity calls are given as the source filed them. Cut-off read from the data, not from the text of the source: active = growth inhibition above about 70%; inactive = the rest.

Assays:
[1] = NCI Yeast Anticancer Drug Screen. Data for the rad52 strain (AID 147);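 note: 0% = growth of vehicle-treated control cultures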; conditions: S. cerevisiae rad52 mutant growth inhibition, stronger effect = higher value
Outline: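 Inhibition of yeast growth, referenced to vehicle controls, was the measured output for a strain with defective DNA damage repair.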

[2] = NCI Yeast Anticancer Drug Screen. Data for the wt1 strain (AID 149);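 note: 0% = growth of vehicle-treated wt1 cultures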; conditions: S. cerevisiae wt1 strain (SPY 50644) growth inhibition, stronger effect = higher value
Outline: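 Using yeast strain wt1, compound-induced growth inhibition was determined against vehicle-treated cultures.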

[3] = NCI Yeast Anticancer Drug Screen. Data for the rad50EPP+ strain (AID 151);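 note: 0% = growth of vehicle-treated control cultures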; conditions: S. cerevisiae rad50 mutant strain, stronger effect = higher value
Outline: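 Genetically defined yeast (rad50EPP+, DNA damage repair alteration) is grown with compound, and inhibition of growth is expressed relative to vehicle-treated controls.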

[4] = NCI Yeast Anticancer Drug Screen. Data for the mgt1 strain (AID 153); conditions: S. cerevisiae mgt1 mutant growth inhibition, stronger effect = higher value
Outline: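 In the mgt1 strain, test compounds were added and growth inhibition was determined relative to vehicle-treated controls.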

[5] = NCI Yeast Anticancer Drug Screen. Data for the rad50 strain (AID 155);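 note: 0% = growth of vehicle-only cultures of the same strain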; conditions: S. cerevisiae rad50 strain growth inhibition, stronger effect = higher value
Outline: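 Relative growth inhibition (compound vs vehicle) was measured in yeast with a defined repair-gene alteration.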

[6] = NCI Yeast Anticancer Drug Screen. Data for the mec2-1 strain (AID 157); conditions: S. cerevisiae mec2-1 strain, stronger effect = higher value
Outline: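 Each compound was tested on mec2-1 yeast, a strain altered in DNA damage repair or cell cycle control. Growth inhibition is reported relative to vehicle.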

[7] = NCI Yeast Anticancer Drug Screen. Data for the rad14 strain (AID 159);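 note: 0% = growth of vehicle-treated control cultures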; conditions: S. cerevisiae rad14 strain growth inhibition, stronger effect = higher value
Outline: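 Screen for anticancer potential: a yeast strain altered in DNA damage repair is grown with compound, and reduced growth is quantified against vehicle controls.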

[8] = NCI Yeast Anticancer Drug Screen. Data for the sgs1 mgt1 strain (AID 161);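 note: 0% = growth of cultures given vehicle only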; conditions: S. cerevisiae sgs1 mgt1 strain, stronger effect = higher value
Outline: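 Inhibition of yeast growth, normalised to vehicle-treated controls, is reported for a strain bearing genetic alterations in DNA damage repair.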

[9] = NCI Yeast Anticancer Drug Screen. Data for the CLN2oe strain (AID 163);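 note: 0% = growth of vehicle-only control cultures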; conditions: S. cerevisiae CLN2oe strain, stronger effect = higher value
Outline: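 First, the altered yeast strain was treated with each compound; second, its growth was measured; finally, inhibition was derived by comparison with vehicle controls.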

[10] = NCI Yeast Anticancer Drug Screen. Data for the cln2 rad14 strain (AID 165);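 note: 0% = growth equal to vehicle treated cultures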; conditions: S. cerevisiae cln2 rad14 strain, stronger effect = higher value
Outline: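 Test compounds were added to cln2 rad14 yeast cultures; inhibition of growth was then determined by comparison with vehicle treatment.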

[11] = NCI Yeast Anticancer Drug Screen. Data for the bub3 strain (AID 167); conditions: S. cerevisiae bub3 mutant strain, stronger effect = higher value
Outline: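 Screening used yeast with an engineered genetic alteration affecting cell cycle control. Compound-exposed cultures were compared with vehicle cultures, and reduced growth was taken as inhibition.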

[12] = NCI Yeast Anticancer Drug Screen. Data for the wt2 strain (AID 169);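 note: 0% = growth of vehicle-treated yeast cultures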; conditions: S. cerevisiae wt2 strain growth inhibition, stronger effect = higher value
Outline: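 The panel's yeast strains carry defined changes in DNA repair or cell cycle genes. Each strain is grown with compound, and growth loss is scored relative to vehicle.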

[13] = NCI Yeast Anticancer Drug Screen. Data for the mlh1 strain (AID 171);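 note: 0% = growth of vehicle-treated control cultures of the same strain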; conditions: S. cerevisiae mlh1 strain growth inhibition, stronger effect = higher value
Outline: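 Inhibition values reflect reduced yeast growth in the presence of compound, referenced to vehicle controls, using a strain chosen for its alteration in DNA repair or cell cycle control.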

[14] = NCI Yeast Anticancer Drug Screen. Data for the sgs1 strain (AID 173);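 note: 0% = growth of vehicle-only control cultures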; conditions: S. cerevisiae sgs1 mutant, stronger effect = higher value
Outline: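 Vehicle-treated cultures served as reference for growth inhibition of a yeast strain altered in DNA damage repair or cell cycle control after compound exposure.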

[15] = NCI Yeast Anticancer Drug Screen. Data for the mlh1 rad18 strain (AID 175); conditions: S. cerevisiae mlh1 rad18 strain growth inhibition, stronger effect = higher value
Outline: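 Inhibition values reflect reduced growth of mutant yeast versus vehicle-treated controls following compound exposure; the mutations affect DNA damage repair.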

[16] = NCI Yeast Anticancer Drug Screen. Data for the rad18 strain (AID 177); conditions: S. cerevisiae rad18 mutant growth inhibition, stronger effect = higher value
Outline: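 Steps: expose repair-mutant yeast to compound; measure growth; express as inhibition relative to vehicle control.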

[17] = at 5.0 µM (retest, dose inferred, filed as 0.5)
[18] = at 50.0 µM (retest, dose inferred, filed as 5.0)

Measured: growth inhibition

COc1cc2c(cc1C[N+](C)(C)CSc1ccccc1)-c1ccccc1CC2
active: [1]; at 11.0 µM 79% | [1]; at 33.0 µM 99% | [1]; at 100.0 µM 99% | [2]; at 33.0 µM 98% | [2]; at 100.0 µM 98% | [4]; at 33.0 µM 98% | [4]; at 100.0 µM 99% | [5]; at 11.0 µM 76% | [5]; at 33.0 µM 98% | [5]; [18] 98% | [5]; at 50.0 µM 99% | [5]; at 100.0 µM 99% | [6]; at 11.0 µM 80% | [6]; at 33.0 µM 98% | [6]; [18] 99% | [6]; at 50.0 µM 99.3% | [6]; at 100.0 µM 96% | [7]; at 33.0 µM 98% | [7]; at 100.0 µM 98% | [8]; [18] 99% | [8]; at 50.0 µM 99.2% | [9]; at 11.0 µM 70% | [9]; at 33.0 µM 98% | [9]; at 100.0 µM 99% | [10]; [18] 99% | [10]; at 50.0 µM 99.3% | [11]; at 11.0 µM 78% | [11]; at 33.0 µM 98% | [11]; [18] 98% | [11]; at 50.0 µM 99.5% | [11]; at 100.0 µM 99% | [12]; at 11.0 µM 96% | [12]; at 33.0 µM 98% | [12]; at 100.0 µM 99% | [13]; at 33.0 µM 98% | [13]; at 100.0 µM 98% | [14]; at 33.0 µM 97% | [14]; at 100.0 µM 99% | [15]; [18] 99% | [15]; at 50.0 µM 99.3% | [16]; at 11.0 µM 77% | [16]; at 33.0 µM 99% | [16]; at 100.0 µM 99%
inactive: [1]; at 1.2 µM -12% | [1]; at 3.7 µM -8% | [2]; at 1.2 µM -17% | [2]; at 3.7 µM -14% | [2]; at 11.0 µM 29% | [3]; at 1.2 µM 3% | [3]; at 3.7 µM 20% | [3]; at 11.0 µM 19% | [3]; at 33.0 µM 20% | [3]; at 100.0 µM 43% | [4]; at 1.2 µM 7% | [4]; at 3.7 µM 15% | [4]; at 11.0 µM 30% | [5]; at 1.2 µM -7% | [5]; at 3.7 µM 8% | [5]; [17] 11% | [6]; at 1.2 µM -6% | [6]; at 3.7 µM 6% | [6]; [17] 3% | [7]; at 1.2 µM -12% | [7]; at 3.7 µM -10% | [7]; at 11.0 µM 64% | [8]; [17] -1% | [9]; at 1.2 µM -17% | [9]; at 3.7 µM 6% | [10]; [17] -3% | [11]; at 1.2 µM 17% | [11]; at 3.7 µM -4% | [11]; [17] 1% | [12]; at 1.2 µM 13% | [12]; at 3.7 µM 21% | [13]; at 1.2 µM 6% | [13]; at 3.7 µM 16% | [13]; at 11.0 µM 35% | [14]; at 1.2 µM 2% | [14]; at 3.7 µM 8% | [14]; at 11.0 µM 36% | [15]; [17] -5% | [16]; at 1.2 µM 9% | [16]; at 3.7 µM 12%
